Laboratory results published in PubChem BioAssay AID504332 (National Center for Advancing Translational Sciences (NCATS), 2011).
Screen size: about 350,000 compounds; about 31,000 (8.9%) were called active. Inconclusive results (about 15%) are left out. Calls follow the shape of the dose curve; as a rule, active = well fitted inhibition curve with a large enough effect; inconclusive = small, poorly fitted or top-dose-only effect; inactive = no such curve, though single readings can be large or run the other way. Only a selection was taken, and actives are over-represented in it overall.

Target: Histone-lysine N-methyltransferase EHMT2 (Homo sapiens) (UniProt Q96KQ7)
Test: qHTS Assay for Inhibitors of Histone Lysine Methyltransferase G9a; also: nearly all actives have a fitted effect of over 75% in size
Conditions: G9a H3K9 monomethylation, AlphaScreen, 2 h; series mostly up to 59 µM; activity, negative = inhibition: at the top concentration
Procedure, shortened: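 Quantitative HTS format: methyltransferase activity on a biotin-tagged H3K9 peptide is measured by AlphaScreen, using a rabbit anti-monomethyl-H3K9 antibody with streptavidin donor and anti-IgG acceptor beads. Final levels are 20 nM enzyme, 500 nM peptide, 20 uM SAM; 2 h RT.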
% is scaled to controls: 0 for no effect and ±100 for the full control effect; potency is read from the fitted curve at half-maximal effect.

Chain of Histone-lysine N-methyltransferase EHMT2 (Homo sapiens) (Q96KQ7 913-1193 limits assumed): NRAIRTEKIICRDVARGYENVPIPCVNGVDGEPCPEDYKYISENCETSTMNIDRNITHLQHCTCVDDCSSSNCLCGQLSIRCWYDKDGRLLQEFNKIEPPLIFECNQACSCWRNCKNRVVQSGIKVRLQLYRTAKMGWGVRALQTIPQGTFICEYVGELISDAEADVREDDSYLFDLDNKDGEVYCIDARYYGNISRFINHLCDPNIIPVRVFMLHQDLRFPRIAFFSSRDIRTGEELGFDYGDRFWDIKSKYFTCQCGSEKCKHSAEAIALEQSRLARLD

SMILES | activity, negative = inhibition | Potency
CCc1ccc2c(c1)C(c1ccc([N+](=O)[O-])cc1)=NNC(c1ccccc1)=N2 | 16.6% [at 102 µM] (inactive) | –
Cc1ccc(Cl)cc1-c1ccc(/C=N/n2cnnc2)o1 | 14.3% (inactive) | –
O=C(CN1C(=O)NC2(CCCC2)C1=O)OCCOc1ccc(F)cc1 | -1.07% [at 0.501 µM] (inactive) | –
N#Cc1ccc(-c2cccs2)nc1SCc1ccc(Br)cc1 | 49.5% (inactive) | –
CC(=O)Nc1cc(C(=O)NCc2ccc(F)cc2)ccc1Sc1ccc(F)cc1 | -1.44% (inactive) | –
Cc1cc(OCCCCOc2ccc(C#N)cc2)ccc1[N+](=O)[O-] | 30.7% [at 12.7 µM] (inactive) | –
Cc1ccc(F)cc1NC(=O)c1ccc2c(c1)OCO2 | -5.61% [at 12.7 µM] (inactive) | –
CCCCn1c(N)c(N(CC(C)C)C(=O)c2ccc(Br)o2)c(=O)[nH]c1=O | -3.52% [at 102 µM] (inactive) | –
COCCNC(=O)c1ccc2c(c1)N=C(C)c1cc(C)ccc1S2 | -33.8% (inactive) | –
CCCCN(C)CCNC(=O)CSCc1ccc(C)cc1 | – | 3.55 µM (active)
COc1ccc(-c2c(C)nn3c(N4CCC(C(=O)NCCC(C)C)CC4)cc(C)nc23)cc1OC | 5.73% (inactive) | –
COc1ccc(NC(=O)N2CCCn3nc(C)cc32)cc1OC | 5.44% (inactive) | –
CCOc1ccc(NC(=O)c2ncoc2-c2ccco2)cc1 | 7.16% (inactive) | –
Brc1ccc(CN2CC[C@H]3C=CCc4cccc(c43)C2)cc1 | 12.2% [at 2.33 µM] (inactive) | –
CC1CCCN(C(=O)CN2C(=O)c3ccccc3S2(=O)=O)C1 (stereo not drawn) | 6.05% [at 2.33 µM] (inactive) | –
Cc1cccc[n+]1CC(=O)c1ccccc1 | 14.2% [at 102 µM] (inactive) | –
CC(=O)Nc1ccc(NC(=O)CSc2nnc3c4cc(Br)ccc4n(C)c3n2)cc1 | 2.98% (inactive) | –
COc1ccc(NC(=O)Nc2cccc3cccnc23)cc1 | -19.4% [at 102 µM] (inactive) | –
S=C(c1ccc(-c2ccccc2)o1)N1CCCCC1 | -134% (inactive) | –
CCS(=O)(=O)N1Cc2ccccc2CC1C(=O)Nc1nc2ccc(F)cc2s1 (stereo not drawn) | – | 31.6 µM (active)
Cc1cccc(N2CCN(S(=O)(=O)c3ccc4[nH]c5c(c4c3)CCCCC5)CC2)c1C | -34.1% (inactive) | –
COc1ccccc1C(=O)NCC(=O)NCCSc1ccc(Br)cc1 | 2.21% (inactive) | –
O=C(Nc1cccc(Cl)c1Cl)c1ccccc1NC(=O)C1CC=CCC1C(=O)O (stereo not drawn) | -46.5% [at 102 µM] (inactive) | –
COC(=O)c1ccccc1NC(=O)c1cc(-c2ccccc2O)no1 | -36.7% (inactive) | –

SMILES | activity, negative = inhibition | Potency
COC(=O)c1nc(NC(=O)c2ccccc2)n[nH]1 | -8.15% [at 12.7 µM] (inactive) | –
COc1cc(Cl)c(C)cc1NC(=O)CCc1nc2cccnc2n1Cc1cccs1 | -19.7% (inactive) | –
CCOCc1nnc(NC(=O)CCS(=O)(=O)Cc2ccccc2)s1 | – | 79.4 µM (active)
Cc1cc(C)cc(-c2nnc(SCC(=O)NC3CC3)o2)c1 | 18.2% [at 2.33 µM] (inactive) | –
Cc1ccc(C)c(NC(=O)CN(C)C(=O)c2ccc3ncsc3c2)c1 | -26.8% [at 102 µM] (inactive) | –
C/C(CC1CC(C)(C)OC1=O)=N/Nc1nc(-c2ccccc2)cs1 (stereo not drawn) | – | 3.16 µM (active)
CC(NC(=O)c1ccccc1F)c1cccc2ccccc12 (stereo not drawn) | 0% [at 2.33 µM] (inactive) | –
CCOc1[nH]n(-c2ccc(Cl)cc2)c(=O)c1C=Nc1ccc(O)cc1 | -47.3% [at 102 µM] (inactive) | –
O=C(COc1ccccc1F)Nc1ccc(C(=O)OCc2cc(=O)n3nc(C4CC4)sc3n2)cc1 | 7.25% (inactive) | –
CCOc1ccc2nc(N(CCCN(C)C)C(=O)c3ccc(C(=O)c4ccccc4)cc3)sc2c1 | – | 44.7 µM (active)
CCc1ccc2oc(-c3ccc(C)c(NC(=O)/C=C/c4ccco4)c3)nc2c1 | -28.5% (inactive) | –
CC(C)(C)OC(=O)N1CCC(c2c(C(=O)Nc3ccc4c(c3)OCO4)cnn2-c2ccccc2)CC1 | -5.36% (inactive) | –
CCCC(=O)Nc1ccc(C(=O)NCCCn2ccnc2)cc1 | 19.1% (inactive) | –
CCCn1c(=S)[nH]c2ccc(C(F)(F)F)cc21 | – | 11.2 µM (active)
O=C(OCC(=O)N1CCN(C(=O)c2ccco2)CC1)c1ccc(Cl)c(Cl)c1 | 16.1% [at 12.7 µM] (inactive) | –
Cc1ccc(Nc2c(-c3ccc(N(C)C)cc3)nc3nc[nH]n23)cc1 | – | 2.51 µM (active)
O=C(CCCCCn1c(=O)[nH]c2ccccc2c1=O)NCCc1c[nH]c2ccccc12 | -11.9% [at 0.0925 µM] (inactive) | –
CCn1c(=O)c2ccccc2n(CC(=O)N2CCCc3ccccc32)c1=O | -7.66% [at 0.501 µM] (inactive) | –
CC(=O)c1sc(N2C(=O)c3oc4ccccc4c(=O)c3C2c2ccc(C)cc2)nc1C (stereo not drawn) | – | 2 µM (active)
Cc1ccc(NC(=O)CN(C)C(=O)Cn2nnc(-c3ccccc3)n2)cc1 | 1.83% [at 102 µM] (inactive) | –
CCN(CC(=O)NCc1cccs1)C(=O)/C=C/c1ccc(C)cc1 | 9.99% [at 12.7 µM] (inactive) | –
Cc1ccccc1-c1n[nH]c(=S)n1/N=C/c1ccc(-c2ccccc2Br)o1 | – | 12.6 µM (active)
COc1ccc2c(c1)cc1n2CCN=C1NN | – | 39.8 µM (active)
COc1ccc(-c2cc(C(=O)NCCCN3CCCC3=O)c3ccccc3n2)cc1OC | 15% [at 2.33 µM] (inactive) | –

SMILES | activity, negative = inhibition | Potency
C=CCNC(=S)N/N=C/c1ccc(OCc2ccccc2)cc1 | 12.6% [at 102 µM] (inactive) | –
Cc1cc(C)n2nc(C(=O)OC(C)C(=O)c3cc(C)c(C)cc3C)nc2n1 (stereo not drawn) | 20.5% [at 0.501 µM] (inactive) | –
CCN(CC(=O)Nc1ccc(Cl)c(S(=O)(=O)N(C)C)c1)Cc1nc2ccccc2c(=O)[nH]1 | – | 39.8 µM (active)
Cc1cccc(C(=O)OC(C)C(=O)NC2CCCc3ccccc32)c1O (stereo not drawn) | 18.2% [at 12.7 µM] (inactive) | –
Cc1cccc(NC(=S)Nc2ccc(Cl)c(Cl)c2)c1 | 2.94% [at 102 µM] (inactive) | –
O=C(COC(=O)c1c(Cl)cccc1Cl)Nc1cccc(S(=O)(=O)NC2=NCCCCC2)c1 | -0.124% [at 12.7 µM] (inactive) | –
Cc1ccc(C(=O)COC(=O)C(Cc2c[nH]c3ccccc23)NC(=O)c2ccc(Br)cc2)cc1 (stereo not drawn) | -5.2% (inactive) | –
Cc1ccc(OCCNC(=O)CNC(=O)c2ccc(C)c(C)c2)cc1 | 24.7% [at 2.33 µM] (inactive) | –
COc1cccc(C(=O)NCC(=O)OCc2cc(=O)n3ccsc3n2)c1 | 4.14% (inactive) | –
c1cnc(Nc2nc(-c3ccc4ccccc4c3)cs2)nc1 | 27.1% [at 12.7 µM] (inactive) | –
COC(=O)c1ccc(COc2ccc(/C=C/C(=O)c3ccc(OC)c(CSCC(=O)O)c3)cc2OC)cc1 | – | 39.8 µM (active)
CCN(CC)c1nn2c(=O)c(C(=O)NCCc3ccccc3)cnc2s1 | 18.4% (inactive) | –
O=C(Nc1ccccc1F)C(c1ccccc1)N1Cc2ccccc2C1=O (stereo not drawn) | -1.89% (inactive) | –
COc1ccc(-n2nnnc2CNC(=O)c2ccc3ccccc3c2)cc1 | -3.4% [at 102 µM] (inactive) | –
COc1cc(OC)cc(C(=O)Nc2ccc3nc(Nc4cccc(C(F)(F)F)c4)cc(C)c3c2)c1 | -2.07% (inactive) | –
C=CCNC(=S)/N=c1/ccccn1Cc1ccccc1 | – | 31.6 µM (active)
COc1ccc(C(=O)Nc2ccc3nc(N4CCCCC4)cc(C)c3c2)cc1OC | 1.41% (inactive) | –
COc1ccc(Cn2ccc3nc(C)c(C(=O)Nc4ccc(C)c(F)c4)cc3c2=O)cc1 | 0.748% (inactive) | –
COC(=O)c1cc2occc2n1Cc1nc(-c2ccc(C)cc2)oc1C | -36.5% (inactive) | –
COc1ccccc1N(C(=O)Cn1nnc2ccccc21)C(C(=O)NCc1ccco1)c1ccc(C)o1 (stereo not drawn) | – | 50.1 µM (active)
COc1ccc(NS(=O)(=O)c2cccc(C(=O)NCCc3ccc(S(N)(=O)=O)cc3)c2)cc1 | 9.68% [at 12.7 µM] (inactive) | –
COc1ccc(OCc2n[nH]c(=S)n2N)cc1 | – | 1.78 µM (active)
COCc1nnc(NC(=O)CS(=O)(=O)Cc2ccccc2)s1 | -27% [at 12.7 µM] (inactive) | –
Cc1cc(NS(=O)(=O)c2ccc3oc(=O)c4ncn(C)c4c3c2)ccc1Br | 10.1% (inactive) | –

SMILES | activity, negative = inhibition | Potency
O=[N+]([O-])c1cc([N+](=O)[O-])c2cccnc2c1O | – | 31.6 µM (active)
COc1ccc2c(c1)N(C)/C(=C1/SC(=S)N(NC(C)=O)C1=O)S2 | – | 70.8 µM (active)
CC1CN(C(=S)SCC(=O)c2ccccc2)CC(C)O1 (stereo not drawn) | – | 1.78 µM (active)
Cn1ccnc1SCC(=O)Nc1ccc2c(c1)OCCO2 | 34.5% [at 102 µM] (inactive) | –
CN(CC(=O)Nc1cccc(C(F)(F)F)c1)S(=O)(=O)c1cccs1 | -7.08% (inactive) | –
CCc1ccc(NC(=O)CCS(=O)(=O)c2cc3c(cc2Cl)NC(=O)CO3)cc1 | -7.38% (inactive) | –
CCc1ccc(C2CC(=O)c3c([nH]c(C(=O)OCc4ccc(C)cc4)c3C)C2)cc1 (stereo not drawn) | -1.01% (inactive) | –
CC(=O)NC(=S)Nc1ccc(NC(=O)c2cccnc2)cc1 | -0.83% [at 102 µM] (inactive) | –
COc1ccc(OCCCn2c(C3CC(=O)N(c4ccc(F)cc4)C3)nc3ccccc32)cc1 (stereo not drawn) | -22.6% (inactive) | –
COc1ccc(-n2ncc3c2CC(C)(C)CC3NC(=O)CCc2c(C)nn(C)c2C)cc1 (stereo not drawn) | 22.3% [at 102 µM] (inactive) | –
Cc1ccc(F)cc1S(=O)(=O)Nc1cccc(C(=O)N2CCCC(C(N)=O)C2)c1 (stereo not drawn) | -6.54% (inactive) | –
CCOC(=O)C1=NN(c2ccc(Cl)cc2)/C(=C/C2=NCCc3cc(OC)c(OC)cc32)S1 | 4.77% (inactive) | –
COc1ccc(CNC(=O)COC(=O)c2ccc(C)c(S(=O)(=O)N3CCOCC3)c2)cc1OC | -2.29% (inactive) | –
COC(=O)c1scc(-c2ccc(C)cc2)c1S(=O)(=O)Nc1cc(Cl)c(OC)cc1OC | -21% (inactive) | –
O=C(Nc1ccc2nc(SCC(=O)N3CCCc4ccccc43)sc2c1)c1ccc(F)cc1 | -31.9% (inactive) | –
CCOC(=O)Cn1c(=O)n(C2CCCCC2)c2nc(-c3cccc(OC)c3)nc(C(N)=O)c21 | 9.68% (inactive) | –
CC(=O)Nc1ccc(S(=O)(=O)N2CCN(CCCOc3cc(C)ccc3C)CC2)cc1 | -3.97% [at 12.7 µM] (inactive) | –
O=C(c1ccc2c(c1)N(Cc1ccc(Cl)cc1)C(=O)c1ccccc1S2(=O)=O)N1CCCCC1 | -1.97% (inactive) | –
CCOc1ccc(S(=O)(=O)NCCC(=O)NCC(C)(C)N2CCOCC2)cc1 | 14% [at 0.501 µM] (inactive) | –
COc1ccc2oc(C(=O)NCC(Cc3ccccc3)N(C)C)c(C)c2c1 (stereo not drawn) | -3.8% [at 102 µM] (inactive) | –
COc1cc(NC(=O)N2CCOCC2)cc(OC)c1 | 7.85% [at 102 µM] (inactive) | –
